Results from PubChem BioAssay AID364 (The Scripps Research Institute Molecular Screening Center, 2006).
Screen size: about 3,300 compounds; about 50 (2%) were called active. These entries were drawn from the full list. Entries with a potency or affinity are not part of this list. Unmarked numbers belong to inactive results.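 The calls were made as follows: active = concentration giving half-maximal inhibition at or below 20 micromolar; inactive = half-maximal concentration above 20 micromolar, or not dose tested.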

Test: cytotoxicity toward Jurkat T cells, primary screen, cell-based, Jurkat E6.1, NIH starter set (AID 364);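 also: 100% = cells treated with 4 µM doxorubicin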
Conditions: Jurkat E6.1 viability, ATP luminescence, 48 h; at 4 µM; active compounds read high

Row | SMILES | inhibition [%]
1 | Cc1cc(=O)oc(C)c1C(=O)NC12CC3CC(CC(C3)C1)C2 | 0.6
2 | COc1ccc2c(c1OC)C(=O)OC2C1c2c(cc3c(c2OC)OCO3)CCN1C (stereo unspecified) | 2.6
3 | O=C(O)CC(C(=O)OCC1CCCO1)N1CCOCC1 (stereo unspecified) | 11.6
4 | COc1nc(N(C)S(=O)(=O)c2ccc(C)cc2)nc(C)c1Cl | 2.3
5 | COc1cccc(OC)c1-c1nn2c(-c3ccco3)nnc2s1 | -5.6
6 | Cc1ccc2[nH]c(CCN(C)C)c(CC#N)c2c1 | -1
7 | Cn1c(=O)n(C)c2cc(C(=O)c3ccccc3)ccc21 | -1.7
8 | CCC(=O)Nc1nc(C)c(Oc2ccccc2)c(=O)[nH]1 | -13.8
9 | Cn1c(=O)oc2cc(C(=O)c3ccccc3)ccc21 | -2.2
10 | CC(=O)Nc1ccc(Oc2ccc3nc(C)[nH]c3c2)cc1 | 6.6
11 | CN1CCc2c(sc3ncn4nc(-c5ccccc5O)nc4c23)C1 | 2.9
12 | CSc1cc(C)nc(N(C)C(C)=O)n1 | -4.8
13 | CC1(c2cnc(Nc3ccccc3)s2)CCC(=O)O1 (stereo unspecified) | 3.7
14 | CC1CN(c2oc(-c3ccccc3Cl)nc2C#N)CC(C)O1 (stereo unspecified) | -11.7
15 | COc1ccc(/C(O)=C2/C(=O)C(=O)N(CCCN(C)C)C2c2ccccc2)cc1Cl (stereo unspecified) | 9.5
16 | COc1cccc(C2/C(=C(\O)c3ccc4c(c3)OCCO4)C(=O)C(=O)N2CCCN(C)C)c1OC (stereo unspecified) | -10.5
17 | C=CCn1cnc2c(c1=O)c1nc3ccccc3nc1n2-c1ccc(Cl)cc1 | -1.6
18 | CCCCOC(=O)CSC1=C(C#N)C(c2ccc3c(c2)OCO3)CC(=O)N1 (stereo unspecified) | 6.5
19 | CCCOC(=O)CSC1=C(C#N)C(c2ccc3c(c2)OCO3)CC(=O)N1 (stereo unspecified) | 29.3
20 | CSc1nc2[nH]c3c(c2c2nnnn12)CCCC3 | 1.2
21 | CC(=O)Nc1cccc(NC(=O)CSc2nc(C)c(C)c(C)c2C#N)c1 | -4.8

Row | SMILES | inhibition [%]
22 | COc1cc(C2C3C(=O)N(c4ccc(F)cc4)C(=O)C3ON2c2ccccc2)ccc1O (stereo unspecified) | 2.1
23 | COc1cccc(Cn2c(NCC(C)C)nc3c2c(=O)n(C)c(=O)n3C)c1 | 10.8
24 | CCCCNc1nc2c(c(=O)n(C)c(=O)n2C)n1Cc1cccc(OC)c1 | 35.2
25 | CN(C)CCNC(=O)C12CC3(C)CC(C)(CC(C)(C3)C1)C2 | -4.1
26 | CCOc1cccc(NC(=O)C2CC(=O)NC(=Nc3ccccc3)S2)c1 (stereo unspecified) | 15.4
27 | Cn1c(=O)[nH]c(=O)c2c1nc(Br)n2CCSc1nnnn1-c1ccccc1 | -0.6
28 | ClC(Br)=C(n1cnc2ccccc21)n1cnc2ccccc21 | 3.1
29 | CC(=O)CCn1c(=O)n(CCC(C)=O)c(=O)n(CCC(C)=O)c1=O | 4
30 | Clc1ccc2c(c1)C(N1CCNCC1)=Nc1ccccc1O2 | 2.2
31 | CN1CCN(C2=Nc3ccccc3Oc3ccc(Cl)cc32)CC1 | 2.6
32 | CC(C)CNC(=O)c1c(N)n(/N=C/c2cccnc2)c2nc3ccccc3nc12 | -0.2
33 | COc1cccc(C2C(C(=O)c3sc(C)nc3C)=C(O)C(=O)N2CCN2CCOCC2)c1OC (stereo unspecified) | 3.5
34 | CN(C)c1oc(-c2cccs2)nc1C#N | 5.5
35 | COc1ccc(-n2c(=O)c3c4c(sc3n3c(C)nnc23)CC(C)CC4)cc1 (stereo unspecified) | -5
36 | COc1ccc(Nc2cc(C)nc3ccccc23)cc1 | 6.3
37 | COc1ccc(Nc2nc(Nc3ccc(OC)cc3)nc(-n3[nH]c(=O)c(C)c3C)n2)cc1 | 4.5
38 | Cc1[nH]c2ccc(F)cc2c(=O)c1SC(F)(F)C(F)C(F)(F)F (stereo unspecified) | 1.9
39 | COc1ccc(C(=O)c2oc3nc(C)cc(C)c3c2N)cc1 | -3.3
40 | C=CCn1c(SCc2c(F)c(F)c(F)c(F)c2F)nc(O)cc1=O | -3.4
41 | CC(C)C(C(=O)Nc1ncn[nH]1)N1C(=O)c2ccccc2C1=O (stereo unspecified) | 1
